Out of some 5,500 compounds screened, about 2,000 (36%) were called active. Another 18% or so got no clear call; they are omitted. Rule as the data show it: active = normalized growth mostly below about 0.91 (no sharp cut-off); inconclusive = no clear call, values can overlap the other calls; inactive = mostly above about 0.92. Some of the results follow.
Test: chemical genetic growth profiling, strain panel (AID 1159580);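 also: tested at 20 µM; growth read once vehicle control cultures reached saturation at 30 °C; 1 = growth at the plate median or of vehicle wells; lower values mean less growth of the strain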
Details: growth OD

Measured: normalized growth

COc1ccc2c(c1)O[C@@H]1COc3cc(OC)c(OC)cc3[C@@H]1C2=O
active: S. cerevisiae deletion strains, locus YJR043C, strain POL32, hits give low values 0.719 | S. cerevisiae deletion strains, locus YJR075W, strain HOC1, hits give low values 0.776 | S. cerevisiae deletion strains, locus YKL160W, strain elf1, hits give low values 0.428 | S. cerevisiae deletion strains, locus YLL001W, strain dnm1, hits give low values 0.794 | S. cerevisiae deletion strains, locus YLL026W, hits give low values 0.557 | S. cerevisiae deletion strains, locus YLL041C, strain sdh2, hits give low values 0.674 | S. cerevisiae deletion strains, locus YLR027C, strain aat2, hits give low values 0.445 | S. cerevisiae deletion strains, locus YLR102C, strain apc9, hits give low values 0.696 | S. cerevisiae deletion strains, locus YLR221C, strain rsa3, hits give low values 0.377 | S. cerevisiae deletion strains, locus YLR258W, strain gsy2, hits give low values 0.705 | S. cerevisiae deletion strains, locus YLR268W, strain sec22, hits give low values 0.739 | S. cerevisiae deletion strains, locus YLR320W, strain mms22, hits give low values 0.228 | S. cerevisiae deletion strains, locus YLR342W, strain FKS1, hits give low values 0.665 | S. cerevisiae deletion strains, locus YLR371W, strain rom2, hits give low values 0.854 | S. cerevisiae deletion strains, locus YLR418C, strain cdc73, hits give low values 0.546 | S. cerevisiae deletion strains, locus YML016C, strain PPZ1, hits give low values 0.84 | S. cerevisiae deletion strains, locus YML032C, strain rad52, hits give low values 0.521 | S. cerevisiae deletion strains, locus YML120C, strain ndi1, hits give low values 0.59 | S. cerevisiae deletion strains, locus YML124C, strain tub3, hits give low values 0.874 | S. cerevisiae deletion strains, locus YMR058W, strain fet3, hits give low values 0.537 | S. cerevisiae deletion strains, locus YMR078C, strain ctf18, hits give low values 0.373 | S. cerevisiae deletion strains, locus YMR125W, strain sto1, hits give low values 0.612 | S. cerevisiae deletion strains, locus YMR129W, hits give low values 0.908 | S. cerevisiae deletion strains, locus YMR205C, strain PFK2, hits give low values 0.23 | S. cerevisiae deletion strains, locus YMR223W, strain ubp8, hits give low values 0.78 | S. cerevisiae deletion strains, locus YNL067W, strain RPL9B, hits give low values 0.858 | S. cerevisiae deletion strains, locus YNL071W, strain lat1, hits give low values 0.246 | S. cerevisiae deletion strains, locus YNL153C, strain GIM3, hits give low values 0.597 | S. cerevisiae deletion strains, locus YNL233W, strain BNI4, hits give low values 0.427 | S. cerevisiae deletion strains, locus YNL248C, strain rpa49, hits give low values 0.814 | S. cerevisiae deletion strains, locus YNL307C, strain MCK1, hits give low values 0.183 | S. cerevisiae deletion strains, locus YNL322C, strain KRE1 (second series), hits give low values 0.761 | S. cerevisiae deletion strains, locus YOL147C, strain pex11, hits give low values 0.25 | S. cerevisiae deletion strains, locus YOR001W, strain rrp6, hits give low values 0.689 | S. cerevisiae deletion strains, locus YOR069W, strain VPS5, hits give low values 0.905 | S. cerevisiae deletion strains, locus YOR070C, strain gyp1, hits give low values 0.528 | S. cerevisiae deletion strains, locus YOR080W, strain dia2, hits give low values 0.839 | S. cerevisiae deletion strains, locus YOR136W, strain idh2, hits give low values 0.767 | S. cerevisiae deletion strains, locus YOR144C, strain elg1, hits give low values 0.573 | S. cerevisiae deletion strains, locus YOR265W, strain rbl2, hits give low values 0.797 | S. cerevisiae deletion strains, locus YOR270C, strain vph1, hits give low values 0.593 | S. cerevisiae deletion strains, locus YOR290C, strain snf2, hits give low values 0.315 | S. cerevisiae deletion strains, locus YOR316C, strain cot1, hits give low values 0.771 | S. cerevisiae deletion strains, locus YPL051W, strain arl3, hits give low values 0.803 | S. cerevisiae deletion strains, locus YPL078C, strain atp4, hits give low values 0.635 | S. cerevisiae deletion strains, locus YPL240C, strain hsp82, hits give low values 0.714 | S. cerevisiae deletion strains, locus YPR119W, strain clb2, hits give low values 0.731 | S. cerevisiae deletion strains, locus YPR163C, strain tif3, hits give low values 0.438 | S. cerevisiae deletion strains, locus YPR167C, strain met16, hits give low values 0.886 | S. cerevisiae deletion strains, strain wtn01, hits give low values 0.686 | S. cerevisiae strains, strain wild type, hits give low values 0.753
inactive: S. cerevisiae deletion strains, locus YJR066W, strain TOR1, hits give low values 0.92 | S. cerevisiae deletion strains, locus YKL009W, strain mrt4, hits give low values 1.01 | S. cerevisiae deletion strains, locus YKL068W, hits give low values 0.984 | S. cerevisiae deletion strains, locus YKL085W, strain MDH1 (second series), hits give low values 0.984 | S. cerevisiae deletion strains, locus YKL085W, strain MDH1, hits give low values 0.984 | S. cerevisiae deletion strains, locus YKR001C, strain vps1, hits give low values 0.912 | S. cerevisiae deletion strains, locus YKR026C, strain gcn3, hits give low values 0.992 | S. cerevisiae deletion strains, locus YKR091W, strain srl3, hits give low values 0.988 | S. cerevisiae deletion strains, locus YLR039C, strain RIC1, hits give low values 0.914 | S. cerevisiae deletion strains, locus YLR058C, strain SHM2, hits give low values 0.9 | S. cerevisiae deletion strains, locus YLR113W, strain HOG1, hits give low values 0.983 | S. cerevisiae deletion strains, locus YLR262C, strain YPT6 (second series), hits give low values 0.994 | S. cerevisiae deletion strains, locus YLR262C, strain YPT6, hits give low values 0.928 | S. cerevisiae deletion strains, locus YLR357W, strain rsc2, hits give low values 0.932 | S. cerevisiae deletion strains, locus YLR370C, strain arc18, hits give low values 0.984 | S. cerevisiae deletion strains, locus YLR384C, strain iki3, hits give low values 1.01 | S. cerevisiae deletion strains, locus YMR231W, strain pep5, hits give low values 0.991 | S. cerevisiae deletion strains, locus YMR263W, strain SAP30, hits give low values 0.922 | S. cerevisiae deletion strains, locus YMR307W, strain GAS1, hits give low values 0.909 | S. cerevisiae deletion strains, locus YNL183C, strain NPR1, hits give low values 0.927 | S. cerevisiae deletion strains, locus YNL209W, strain ssb2, hits give low values 1.01 | S. cerevisiae deletion strains, locus YNL250W, strain rad50, hits give low values 0.936 | S. cerevisiae deletion strains, locus YNL271C, strain bni1, hits give low values 0.963 | S. cerevisiae deletion strains, locus YNL298W, strain CLA4, hits give low values 0.97 | S. cerevisiae deletion strains, locus YNR049C, strain mso1, hits give low values 0.951 | S. cerevisiae deletion strains, locus YNR052C, strain pop2, hits give low values 0.948 | S. cerevisiae deletion strains, locus YOL012C, strain htz1 0.241 | S. cerevisiae deletion strains, locus YOR061W, strain CKA2, hits give low values 0.967 | S. cerevisiae deletion strains, locus YOR083W, strain WHI5, hits give low values 0.916 | S. cerevisiae deletion strains, locus YOR106W, strain vam3, hits give low values 0.871 | S. cerevisiae deletion strains, locus YOR184W, strain ser1, hits give low values 0.896 | S. cerevisiae deletion strains, locus YOR231W, strain MKK1, hits give low values 0.977 | S. cerevisiae deletion strains, locus YPL055C, strain LGE1, hits give low values 0.775 | S. cerevisiae deletion strains, locus YPL106C, strain sse1, hits give low values 1.04 | S. cerevisiae deletion strains, locus YPL256C, strain CLN2, hits give low values 1.01 | S. cerevisiae deletion strains, locus YPR141C, strain kar3, hits give low values 0.959
